Laboratory results as given in PubChem BioAssay (NCI).
Compounds without any hit were thinned out: in the full panel of roughly 83,000, 20% have a hit.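 Plates (96-well) were seeded with cells, treated with compound at one concentration, and incubated for 48 hours before percent growth was determined.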 Activity calls are given as the source filed them. The calls were made as follows: active = growth percent below 10; inactive = the rest.

Key:
Assay in all cases: NCI-60 one-dose screen, 48 h (100 = growth as untreated, 0 = no growth, -100 = all killed)
[1] = tested on: SK-MEL-2 melanoma; conditions: 10 µM
[2] = tested on: EKVX NSCLC; conditions: 10 µM
[3] = tested on: SN12C renal; conditions: 10 µM
[4] = tested on: TK-10 renal; conditions: 10 µM unless noted
[5] = tested on: ACHN renal; conditions: 10 µM
[6] = tested on: CAKI-1 renal; conditions: 10 µM
[7] = tested on: A498 renal; conditions: 10 µM
[8] = tested on: CCRF-CEM leukemia; conditions: 10 µM
[9] = tested on: MOLT-4 leukemia; conditions: 10 µM
[10] = tested on: RPMI-8226 leukemia; conditions: 10 µM
[11] = tested on: OVCAR-8 ovarian; conditions: 10 µM
[12] = tested on: OVCAR-5 ovarian; conditions: 10 µM
[13] = tested on: OVCAR-4 ovarian; conditions: 10 µM
[14] = tested on: SK-OV-3 ovarian; conditions: 10 µM
[15] = tested on: IGROV1 ovarian; conditions: 10 µM
[16] = tested on: OVCAR-3 ovarian; conditions: 10 µM
[17] = tested on: HS 578T breast; conditions: 10 µM
[18] = tested on: NCI/ADR-RES ovarian; conditions: 10 µM
[19] = tested on: SR leukemia; conditions: 10 µM

Measured: growth

COC(=O)c1[nH]c(=O)c(C#N)c(C(=O)OC)c1C(=O)c1ccccc1
inactive: [1] 114% | [2] 91.4% | [3] 95% | [4] 143% | [5] 98.1% | [6] 90% | [7] 113% | [8] 105% | [9] 104% | [10] 107% | [11] 101% | [12] 113% | [13] 97.5% | [14] 101% | [15] 105% | [16] 107% | [17] 84.4% | [18] 97.5%

Cc1cc2ccccc2c(O)c1C#N
inactive: [1] 112% | [2] 108% | [3] 95.3% | [4] 110% | [5] 99.1% | [6] 115% | [7] 107% | [8] 104% | [9] 108% | [19] 108% | [10] 97.4% | [11] 99.7% | [12] 103% | [13] 114% | [14] 89.4% | [15] 114% | [16] 108% | [17] 108% | [18] 96%

COc1cc2cc(c1Cl)N(C)C(=O)C[C@H](OC(=O)[C@H](C)N(C)C(C)=O)[C@]1(C)O[C@H]1[C@H](C)[C@@H]1C[C@@](O)(NC(=O)O1)[C@H](OC)C=C/C=C(\C)C2
inactive: [1] 55.5% | [2] 31.3% | [3] 27.6% | [4] 26.5% | [5] 16.6% | [9] 14.2% | [19] 10.2% | [12] 32.4% | [14] 36.1%
active: [6] 6.3% | [7] 4.38% | [8] -7.22% | [10] -4.44% | [16] -42.8% | [17] 9.98% | [18] 3.31%

C=CCNc1ccccc1
inactive: [1] 95.5% | [2] 108% | [3] 94.1% | [4] 95.7% | [5] 101% | [6] 114% | [7] 119% | [8] 93.6% | [9] 95.4% | [19] 96.9% | [10] 92.8% | [11] 107% | [12] 106% | [13] 94% | [14] 101% | [15] 115% | [16] 116% | [17] 110% | [18] 114%

CCCOC(=O)C(O)c1ccccc1 (stereo not given)
inactive: [1] 106% | [2] 50.6% | [3] 102% | [4] 106% | [5] 98.3% | [6] 96.3% | [7] 94.7% | [8] 88.8% | [9] 110% | [19] 107% | [10] 118% | [11] 114% | [12] 94.9% | [13] 119% | [14] 107% | [15] 117% | [16] 106% | [17] 104% | [18] 109%

CCC(C)(C)C1CCC(O)CC1 (stereo not given)
inactive: [1] 103% | [2] 94.9% | [3] 98.7% | [4] 98.7% | [5] 97.7% | [6] 115% | [7] 97.8% | [8] 93.5% | [9] 106% | [19] 102% | [10] 101% | [11] 102% | [12] 92.5% | [13] 107% | [14] 103% | [15] 107% | [16] 104% | [17] 101% | [18] 96.7%

CCC(C)(O)c1ccc(C)cc1 (stereo not given)
inactive: [1] 98% | [2] 109% | [3] 102% | [4] 99.6% | [5] 108% | [6] 104% | [7] 96.9% | [8] 99.3% | [9] 95.6% | [19] 105% | [10] 96.7% | [11] 104% | [12] 101% | [13] 106% | [14] 97.8% | [16] 107% | [18] 110%

Nc1nc(N)c2cc(S(=O)(=O)c3cccc(C(F)(F)F)c3)ccc2n1
inactive: [1] 89.8% | [2] 44% | [3] 33.7% | [4] 72.6% | [5] 38.4% | [6] 65.1% | [7] 78.4% | [8] 45.8% | [9] 37.3% | [19] 46% | [10] 63.1% | [11] 40.7% | [12] 48% | [14] 72.8% | [15] 39.5% | [16] 79.2% | [17] 80.1% | [18] 52.6%

C=CCc1cc(C(C)=O)cc(OC)c1O
inactive: [1] 130% | [2] 100% | [3] 105% | [4] 102% | [5] 121% | [6] 98.2% | [7] 100% | [8] 106% | [9] 98% | [19] 113% | [10] 122% | [11] 101% | [12] 101% | [13] 107% | [14] 113% | [16] 106% | [17] 102% | [18] 107%

Oc1ccccc1O
inactive: [1] 90.1% | [2] 109% | [3] 83.8% | [4] 80.8% | [5] 92.4% | [6] 93.9% | [7] 87.9% | [8] 27.1% | [9] 74.4% | [19] 75.5% | [10] 60.1% | [11] 86.3% | [12] 106% | [13] 77.4% | [14] 120% | [15] 79.1% | [16] 92.3% | [17] 112% | [18] 90.2%

OCC1OC(OC2C(O)C(CO)OC2(CO)OC2OC(CO)C(O)C(O)C2O)C(O)C(O)C1O (stereo not given)
inactive: [1] 106% | [2] 103% | [3] 103% | [4] 106% | [5] 113% | [6] 115% | [7] 94.6% | [8] 88.6% | [9] 126% | [19] 106% | [10] 97.9% | [11] 113% | [12] 107% | [13] 100% | [14] 108% | [15] 123% | [16] 121% | [17] 110% | [18] 107%

Cc1cc(NC(=O)CSCC(=O)O)no1
inactive: [1] 122% | [2] 93.8% | [3] 101% | [4] 86.6% | [5] 105% | [6] 90% | [7] 120% | [8] 107% | [9] 103% | [10] 120% | [11] 99.3% | [12] 99.6% | [13] 107% | [14] 99.3% | [15] 114% | [16] 123% | [17] 78% | [18] 107%

CC(=O)NC(N)=S
inactive: [1] 111% | [2] 118% | [3] 104% | [4] 100% | [5] 104% | [6] 100% | [7] 112% | [8] 86.7% | [19] 90.4% | [10] 103% | [11] 104% | [12] 116% | [13] 111% | [14] 118% | [15] 121% | [16] 119% | [17] 115% | [18] 110%

OCCN(CCO)C(=S)S
inactive: [1] 121% | [2] 96.3% | [3] 102% | [4] 110% | [5] 109% | [6] 93.1% | [7] 114% | [8] 104% | [9] 121% | [10] 111% | [11] 100% | [12] 120% | [13] 118% | [14] 127% | [15] 111% | [16] 121% | [17] 99.7% | [18] 105%

Nc1nc2c(c(-c3nc(N)nc4c3CCc3ccccc3-4)n1)CCc1ccccc1-2
inactive: [1] 134% | [2] 89.9% | [3] 102% | [4] 131% | [5] 95.1% | [6] 76.9% | [7] 125% | [8] 107% | [9] 115% | [10] 105% | [11] 56.8% | [12] 113% | [13] 101% | [14] 87.2% | [15] 109% | [16] 115% | [17] 80.3% | [18] 101%

Cn1cnc2nc(Cl)nc(Cl)c21
inactive: [2] 104% | [3] 22.4% | [5] 29.4% | [7] 62.6% | [9] 35.8% | [19] 27.9% | [10] 23.4% | [11] 24.3% | [12] 59.8% | [13] 42.4% | [14] 61.2% | [15] 30.3% | [17] 72.4% | [18] 27.1%
active: [1] -23.4% | [4] 4.15% | [6] -61.6% | [16] -27.8%

NNc1ccccc1C(=O)O
inactive: [1] 102% | [2] 116% | [3] 116% | [4] 110% | [5] 98.9% | [6] 110% | [7] 98.1% | [9] 107% | [19] 112% | [10] 112% | [11] 110% | [12] 88.9% | [13] 111% | [14] 115% | [15] 118% | [16] 119% | [17] 108% | [18] 107%

CCCC(=O)c1cc(C)ccc1OC
inactive: [1] 103% | [2] 117% | [3] 94.5% | [4] 104% | [5] 103% | [6] 104% | [7] 119% | [8] 96.5% | [10] 110% | [12] 101% | [13] 106% | [14] 109% | [15] 94.1% | [16] 112% | [17] 118% | [18] 112%
